# Assay results from ChEMBL document CHEMBL3988442, “University of Dundee, Small-Polar-MMV Screening Library” (2021).
# The whole screen tested about 69,000 compounds, of which about 1,000 (1.4%) showed an effect of 50% or more. Only a selection was taken, and strong results are over-represented in it overall.
# Test system: Leishmania donovani
# Experiment: Leishmania intramacrophage assay
# Format: functional, organism-based
# Set-up: scale not given: in the data most compounds retested in dose-response had high values
structure (smiles),measurement,setting,value
O=C(CNc1cc(-n2cnnn2)ccc1F)NCc1ccccc1,Percent Effect,"30.3 µM, […]",43.45%
CCOc1ccccc1CCN1Cc2ncccc2C1=O,Percent Effect,"30.3 µM, […]",-1.003%
COc1c(C2CCCN2c2ncnc3sccc23)c(C)nn1C (centres undefined),Percent Effect,"30.3 µM, […]",26.6%
Cc1nn(C)c(Cl)c1C1CCCN1c1ncnc2sccc12 (centres undefined),Percent Effect,"30 µM, 30.03 µM",51.25%
Cc1nn(C)c(C)c1C1CCCN1c1ncnc2sccc12 (centres undefined),Percent Effect,"30.3 µM, […]",33.23%
CC(=O)C(Cc1ccccc1)NC(=O)CSc1nccn1C1CC1 (centres undefined),Percent Effect,"30.3 µM, […]",7.269%
CCC(=O)N1CCC2(CCN(Cc3cccc(F)c3)CC2)CC1.O=C(O)C(F)(F)F,Percent Effect,"30.3 µM, […]",2.147%
Cc1noc(C)c1CN1CCN(Cc2ccncc2)c2ncccc2C1.O=C(O)C(F)(F)F.O=C(O)C(F)(F)F.O=C(O)C(F)(F)F,Percent Effect,"30 µM, 30.03 µM",-14.87%
Cc1noc(C)c1CN1CCO[C@H]2CN(C(=O)C3CCOCC3)C[C@H]21.O=C(O)C(F)(F)F,Percent Effect,"30.3 µM, […]",32.17%
Cc1noc(C)c1CN1CCO[C@H]2CN(Cc3cccc(F)c3)C[C@H]21.O=C(O)C(F)(F)F.O=C(O)C(F)(F)F,Percent Effect,"30.3 µM, […]",56.73%
Cc1noc(C)c1CN1CCN(Cc2cccnc2)c2ncccc2C1.O=C(O)C(F)(F)F.O=C(O)C(F)(F)F.O=C(O)C(F)(F)F,Percent Effect,"30.3 µM, […]",57.48%
Cc1noc(C)c1CN1CCO[C@H]2CN(Cc3ccc(F)cc3)C[C@H]21.O=C(O)C(F)(F)F.O=C(O)C(F)(F)F,Percent Effect,"30.3 µM, […]",23.07%
Cc1noc(C)c1CN1CCC2(CCN(Cc3cccc(F)c3)CC2)C1.O=C(O)C(F)(F)F.O=C(O)C(F)(F)F,Percent Effect,"30.3 µM, […]",59.23%
Cc1noc(C)c1CN1CCN(CC2CC2)c2ncccc2C1.O=C(O)C(F)(F)F.O=C(O)C(F)(F)F,Percent Effect,"30 µM, 30.03 µM",23.02%
CC(=O)N1CCC2(CCN(Cc3cccc(F)c3)CC2)CC1.O=C(O)C(F)(F)F,Percent Effect,"30.3 µM, […]",20%
Cc1ccc(-c2nc(C(=O)N(C)CC(=O)N(C)C)cs2)c(C)c1,Percent Effect,"30.3 µM, […]",-31.91%
CCS(=O)(=O)N1CCC(NCC2CNc3cc(C)nn3C2)CC1 (centres undefined),Percent Effect,"30.3 µM, […]",-7.273%
CC(=O)N1CC(=O)N(c2ccsc2)CC12CCN(Cc1ccoc1)C2 (centres undefined),Percent Effect,"30.3 µM, […]",14.63%
CC1CN(C)CCN1C(=O)c1ccn(-c2cccc(F)c2)n1 (centres undefined),Percent Effect,30 µM,3.559%
CCc1nnc(CNC2CCc3nc(C(C)C)nn3C2)o1 (centres undefined),Percent Effect,"30.3 µM, […]",-6.024%
Cc1csc(-c2ccc(NC(=O)N3CCOCC3)cc2)n1,Percent Effect,"30.3 µM, […]",-0.9004%
Cc1csc(NC(=O)c2ccc(NC(=O)N3CCOCC3)cc2)n1,Percent Effect,"30.3 µM, […]",69.81%
Cc1csc(-c2cccc(NC(=O)N3CCOCC3)c2)n1,Percent Effect,"30.3 µM, […]",24.69%
COc1ccc2cc(CN(C)C(C)c3nc(C4CC4)no3)ccc2c1 (centres undefined),Percent Effect,"30.3 µM, […]",57.64%
CC(c1nc(C2CC2)no1)N(C)Cc1ccc2c(c1)OCCO2 (centres undefined),Percent Effect,"30.3 µM, […]",14.22%
COc1ccc2cc(CN(C)C(C)c3nc(C(C)(C)C)no3)ccc2c1 (centres undefined),Percent Effect,"30.3 µM, […]",20.66%
CSCc1noc(CNC(=O)c2cc(C)c(C)[nH]c2=O)n1,Percent Effect,"30.3 µM, […]",20.7%
O=C(CN1CCC(Nc2ncccn2)CC1)Nc1ccccc1,Percent Effect,"30.3 µM, […]",51.04%
Cc1cnc(NC2CCN(CC(=O)Nc3ccccc3)CC2)nc1C,Percent Effect,"30.3 µM, […]",18.37%
COc1ccnc(NC2CCN(CC(=O)Nc3ccccc3)CC2)n1,Percent Effect,"30.3 µM, […]",-0.8363%
CCc1nnc(CN(CC)C(=O)C2CC(=O)N(C3CCCC3)C2)o1 (centres undefined),Percent Effect,"30.3 µM, […]",-15.82%
Cc1nn(C)c(Oc2ccc(Cl)cc2)c1CN1CCC(CN)C1 (centres undefined),Percent Effect,"30.3 µM, […]",74.8%
Cc1nn(C)c(Oc2ccc(Cl)cc2)c1CN1CC[C@H](CO)[C@@H](O)C1,Percent Effect,"30.3 µM, […]",9.933%
Cc1nn(C)c(Oc2ccc(Cl)cc2)c1CN1CCOC(CN)C1 (centres undefined),Percent Effect,"30.3 µM, […]",3.142%
CC(=O)NCCCC(=O)N1CCC(Sc2cccc(C)c2)CC1,Percent Effect,"30.3 µM, […]",42.91%
Cc1cccc(SC2CCN(C(=O)CCCn3cnnn3)CC2)c1,Percent Effect,"30.3 µM, […]",53.34%
Cc1cccc(SC2CCN(C(=O)CCCS(N)(=O)=O)CC2)c1,Percent Effect,"30.3 µM, […]",24.28%
CCOCC(=O)N1CSCC1C(=O)N(C)Cc1ccco1 (centres undefined),Percent Effect,30 µM,13.38%
CCCc1nc(N2CC[C@@H](c3ccc4ccccc4c3)[C@H](O)C2)no1,Percent Effect,"30.3 µM, […]",50.36%
Cc1nc(N2CC[C@@H](c3ccc4ccccc4c3)[C@H](O)C2)no1,Percent Effect,"30.3 µM, […]",18.28%
CCCc1nc(N2CC[C@@H](c3ccc4c(c3)OCO4)[C@H](O)C2)no1,Percent Effect,"30.3 µM, […]",11.09%
Cc1cc(N2CCc3c(nc(C(C)C)n3C)C2)nc(N)n1,Percent Effect,"30.3 µM, […]",17.43%
Cc1nc(C)n(CC2CCCN2CC(=O)Nc2cccnc2)n1 (centres undefined),Percent Effect,"30.3 µM, […]",2.659%
Cc1nc(C)n(CC2CN(CC(=O)Nc3cccnc3)CCO2)n1 (centres undefined),Percent Effect,"30 µM, 30.03 µM",31.54%
Cc1nc(C)n(CC2CCCN2CC(=O)Nc2ccncc2)n1 (centres undefined),Percent Effect,"30.3 µM, […]",50.98%
Cc1nc(C)n(CC2CCCCN2CC(=O)Nc2ccncc2)n1 (centres undefined),Percent Effect,"30 µM, 30.03 µM",-8.014%
Cc1nc(C)n(CC2CCCN(CC(=O)Nc3cccnc3)C2)n1 (centres undefined),Percent Effect,"30.3 µM, […]",59.36%
Cc1nc(C)n(CC2CCCN(CC(=O)Nc3ccncc3)C2)n1 (centres undefined),Percent Effect,30 µM,29.85%
Cc1nc(CN(C)C2CCCN(Cc3noc(C4CC4)n3)C2)oc1C (centres undefined),Percent Effect,30 µM,-8.721%
